# A number with no mark means an inactive call. No rule for the calls is given here.
# Target: Pantothenate synthetase (Mycobacterium tuberculosis (strain ATCC 25618 / H37Rv)) (UniProt P9WIL5)
# Assay: Coupled enzyme confirmation of inhibitors against recombinant Mtb PanC (AID 375);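 also: 0% = full reaction with vehicle and 100% = no enzyme background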
# Conditions: coupled enzyme assay; at 10 µM, stronger effect = higher value
# Sequence of Pantothenate synthetase (Mycobacterium tuberculosis (strain ATCC 25618 / H37Rv)) (P9WIL5 whole entry, looked up): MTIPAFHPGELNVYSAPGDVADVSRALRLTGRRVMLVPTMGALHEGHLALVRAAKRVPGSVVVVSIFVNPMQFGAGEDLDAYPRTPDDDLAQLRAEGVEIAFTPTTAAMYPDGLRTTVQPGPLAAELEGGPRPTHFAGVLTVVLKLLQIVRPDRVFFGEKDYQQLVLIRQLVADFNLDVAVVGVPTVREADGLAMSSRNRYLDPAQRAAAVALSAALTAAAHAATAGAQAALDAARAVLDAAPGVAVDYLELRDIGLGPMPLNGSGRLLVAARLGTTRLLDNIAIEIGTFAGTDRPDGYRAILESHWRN
row,SMILES,inhibition
1,CC1=C(C(=O)OCCOC(C)C)C(c2cc3c(cc2Br)OCO3)C2=C(CCCC2=O)N1 (stereo not drawn),0%
2,Cn1c(/C(C#N)=C/Nc2ccccn2)nc2ccccc21,0%
3,O=C(COC(=O)C1CC1)c1c[nH]c2ccccc12,1%
4,Cn1c(NC(=O)c2ccccc2NC(=O)C(C)(C)C)nc2ccccc21,0%
5,O=C(NC1CCCC1)c1c[nH]c2ccc(F)cc2c1=O,0%
6,O=C(CCSc1nc(-c2ccco2)cc(C(F)(F)F)n1)Nc1ccc2c(c1)OCO2,0%
7,CC(=O)c1cccc(NC(=O)c2ccc(NS(C)(=O)=O)cc2)c1,1%
8,CCC(=O)N1C(=O)CCN(C(C)=O)c2ccccc21,0%
9,COCCSc1nnc(NC(=O)Cc2ccccc2OC)s1,4%
10,O=C(Cn1ncc2c(=O)oc3ccccc3c21)NCCCN1CCCC1=O,0%
11,CNCCCC1c2ccccc2C=Cc2ccccc21,0%
12,O=C(O)CCN1C(=O)c2ccccc2C1=O,6%
13,Cc1ccc(S(=O)(=O)NCC(=O)OCC(=O)Nc2ncc(Cl)cc2Cl)cc1,0%
14,c1ccn2c(SCc3ccc4c(c3)OCCO4)nnc2c1,1%
15,CC(=O)c1ccc(N2CCN(C(=O)c3cc(C)on3)CC2)cc1,0%
16,O=C(CSc1nc2ccccc2s1)N1CCN(C(=O)c2ccco2)CC1,0%
17,Cc1cc(NCCN2CCOCC2)n2nc(C)c(-c3ccccc3)c2n1,0%
18,COc1ccc(C(=O)N2CCN(c3nc4cc(C)ccc4cc3C#N)CC2)c(OC)c1,0%
19,O=C(CSc1nnc(-c2ccco2)n1-c1ccccc1)N1CCN(C(=O)c2ccco2)CC1,0%
20,COC(=O)c1[nH]c2c(c1C)C(=O)CC(c1cccs1)C2 (stereo not drawn),3%
21,COCCNC(=O)C(c1ccc(C)o1)N(C(=O)c1snc(C(N)=O)c1N)c1ccc(C)cc1 (stereo not drawn),4%
22,Cc1ccc(-c2nc(=S)c3c(n2Cc2ccco2)CCCC3)cc1,0%
23,COc1ccc(C(=O)Nn2c(C3CCC3)nc3ccccc3c2=O)c(OC)c1,0%
